Assay outcomes from PubChem.
V-ATPase pH – regulators of yeast V-ATPase proton transport. S. cerevisiae, pHLuorin cytosolic pH fluorescence. response, % at 10 µM. 350,000 compounds, 0.37% hits. AID 504577; in the data active means response mostly above about 7.3%, no sharp cut-off; inactive means mostly below about 5.4%; further: actives read high
ADAM17 inh – inhibitors of human ADAM17; inhibition, % at 6.95 µM; AID 720648; P78536; recombinant ADAM17, EDANS/DABCYL FRET peptide cleavage; 370,000 compounds, 0.83% hits;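 active means inhibition above the mean of compounds lying between control limits plus 3 SD, set per campaign, cut at about 8.5% in these data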
proKLK7 act – activators of human kallikrein-7 zymogen | P49862 | purified proKLK7, EDANS-DABCYL substrate fluorescence; 100% is mature enzyme control, 0% vehicle | activation, % at 7 µM | 370,000 compounds, 0.9% hits | AID 652039;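 active means activation above the mean of all tested compounds plus 3 SD, computed per campaign excluding outliers beyond control limits, cut at about 13% in these data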
ADAM10 inh – inhibits human ADAM10; 370,000 compounds, 0.62% hits; recombinant ADAM10, EDANS/DABCYL FRET peptide cleavage, 3 h; inhibition, % at 7 µM; O14672; AID 720582;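 active means inhibition above a per-campaign cutoff equal to the mean of compounds falling between control-based bounds plus 3 SD, cut at about 20% in these data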
Target sequence (O14672 214-748 limits assumed): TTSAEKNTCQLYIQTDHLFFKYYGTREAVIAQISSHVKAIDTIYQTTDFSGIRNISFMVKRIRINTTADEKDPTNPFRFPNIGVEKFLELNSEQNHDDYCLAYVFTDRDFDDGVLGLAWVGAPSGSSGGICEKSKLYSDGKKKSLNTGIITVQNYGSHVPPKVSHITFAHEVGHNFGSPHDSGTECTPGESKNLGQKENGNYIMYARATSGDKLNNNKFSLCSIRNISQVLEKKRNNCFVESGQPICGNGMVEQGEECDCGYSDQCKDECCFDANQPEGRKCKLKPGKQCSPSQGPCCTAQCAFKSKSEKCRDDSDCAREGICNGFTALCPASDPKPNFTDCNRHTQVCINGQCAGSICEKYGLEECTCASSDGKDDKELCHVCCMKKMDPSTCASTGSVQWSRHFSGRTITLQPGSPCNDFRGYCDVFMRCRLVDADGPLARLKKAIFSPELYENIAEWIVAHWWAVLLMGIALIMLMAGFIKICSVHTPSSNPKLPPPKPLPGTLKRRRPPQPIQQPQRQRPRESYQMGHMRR
ADAM10 confirm – confirmation of inhibitors of human ADAM10. shares compounds with ADAM10 inh. ADAM10 QFRET peptide cleavage, EDANS fluorescence. inhibition, % at 6.95 µM. 2,100 compounds, 1% hits. AID 743208;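 active means inhibition above about 20% chosen separately for each screening run, limit read from the data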
ADAM17 ctr – ADAM17 inhibition, counter-screen for ADAM10 exosite hits. shares compounds with ADAM10 inh. ADAM17 QFRET peptide cleavage, EDANS fluorescence. inhibition, % at 6.95 µM. 2,100 compounds, 0.5% hits. AID 743214;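 active means mean triplicate inhibition above the solvent-only control wells' mean plus 3 SD, cut at about 12% in these data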
ADAM10 counter – ADAM10 inhibition, counter-screen for ADAM17 exosite hits. shares compounds with ADAM17 inh. recombinant ADAM10, EDANS/DABCYL FRET peptide cleavage, 3 h. inhibition, % at 6.95 µM. 2,900 compounds, 47% hits. AID 743256;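 active means mean inhibition over the triplicate runs exceeds the activity threshold set in the earlier primary screen, cut at about 20% in these data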
ADAM17 confirm – confirmation of inhibitors of human ADAM17; inhibition, % at 6.95 µM; shares compounds with ADAM17 inh; 2,900 compounds, 65% hits; recombinant ADAM17, EDANS/DABCYL QFRET peptide cleavage;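 active means mean inhibition across replicates above the hit cutoff set in the primary screen, cut at about 8.5% in these data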
Large screens that a line does not name were inactive (follow-up assays come after a bar, where shown). A selection: hits, their analogues and other compounds. The true share with any hit is near 2.3%.

CC(C)N1CCCCC(NC(=O)c2ccccc2)C1=O (stereo not given)	none (no result: V-ATPase pH)
COc1ccc(NC(=O)CCOc2cc(C)ccc2C)cc1S(=O)(=O)N1CCCCC1	ADAM17 inh 12, ADAM10 inh 24 | ADAM10 confirm inactive | ADAM17 ctr inactive | ADAM10 counter inactive | ADAM17 confirm 9.2
O=C(NN=Cc1ccco1)c1cccnc1	none (no result: V-ATPase pH)
Cn1c(=O)c(-c2ccccc2)cc2ccccc21	none
COc1ccc(C(O)c2nc(-c3cccc(C(C)C)c3)cs2)cc1 (stereo not given)	ADAM17 inh 11, ADAM10 inh 21 (no result: V-ATPase pH) | ADAM10 confirm inactive | ADAM17 ctr inactive | ADAM10 counter inactive | ADAM17 confirm 8.7
CN(c1ccc(C(=O)NCCSCc2ccc(Cl)cc2)cc1)S(=O)(=O)c1ccccc1	ADAM17 inh 18, ADAM10 inh 28 | ADAM10 confirm inactive | ADAM17 ctr inactive | ADAM10 counter 36 | ADAM17 confirm 15
C=CCC[C@@H](Cc1ccc(F)cc1)C(=O)OC[C@@H](Cc1c[nH]c2ccccc12)NC(=O)[C@@H](CC=C)CC(=O)NCCO	ADAM17 inh 17, ADAM10 inh 28 | ADAM10 confirm inactive | ADAM17 ctr inactive | ADAM10 counter 29 | ADAM17 confirm 15
CS(=O)(=O)Nc1nc2n(n1)C(c1ccccc1)C=C(c1ccc(Br)cc1)N2 (stereo not given)	none (no result: ADAM17 inh, proKLK7 act, ADAM10 inh)
Clc1c(-c2ccccc2)nc2ccccn12	none
Cc1ccc2nc(NC(=O)Cc3cccs3)sc2c1	none
Nc1ncnc2c1ncn2[C@@H]1O[C@H](C(=O)N[C@@H](CCc2ccccc2)C(=O)N2CCN(C(=O)N3CCOCC3)CC2)[C@@H](O)[C@H]1O	none (no result: V-ATPase pH)
CCOC(=O)C1=CN(Cc2cccc(F)c2)S(=O)(=O)NC1c1ccc(Br)cc1F (stereo not given)	ADAM17 inh 9.6, ADAM10 inh 21 | ADAM10 confirm inactive | ADAM17 ctr inactive | ADAM10 counter 24 | ADAM17 confirm 15
CN(CCCOC(=O)c1cc2ccccc2o1)C1CN(Cc2cn(Cc3ccccc3Cl)nn2)S(=O)(=O)C1 (stereo not given)	none (no result: V-ATPase pH)
C=CCC[C@H](Cc1ccc(F)cc1)C(=O)OC[C@H](Cc1c[nH]c2ccccc12)NC(=O)[C@H](CC=C)CC(=O)NCCO	ADAM17 inh 9.4, ADAM10 inh 24 | ADAM10 confirm inactive | ADAM17 ctr inactive | ADAM10 counter 43 | ADAM17 confirm 22
CCCCN1CC(COCc2ccccc2)Oc2cccc(OCCN3C(=O)[C@@H]4[C@H](C3=O)C3C=C[C@H]4C3)c2S1(=O)=O (stereo not given in full)	ADAM17 inh 13, ADAM10 inh 26 | ADAM10 confirm inactive | ADAM17 ctr inactive | ADAM10 counter 44 | ADAM17 confirm 18
Cc1ccc(C2CC2C(=O)NNC(=S)Nc2cccc(Cl)c2)cc1 (stereo not given)	ADAM17 inh 22, ADAM10 inh 39 | ADAM10 confirm inactive | ADAM17 ctr inactive | ADAM10 counter 24 | ADAM17 confirm 11
CN1CCN(c2ccc([N+](=O)[O-])c(-n3nc(-c4ccccc4)c4ccccc4c3=O)c2)CC1	ADAM17 inh 13, ADAM10 inh 20 | ADAM10 confirm inactive | ADAM17 ctr inactive | ADAM10 counter inactive | ADAM17 confirm 9.7
O=S(=O)(Nc1ccc(C(O)(C(F)(F)F)C(F)(F)F)cc1)c1cccc2ccccc12	ADAM17 inh 11, ADAM10 inh 34 (no result: V-ATPase pH) | ADAM10 confirm inactive | ADAM17 ctr inactive | ADAM10 counter 40 | ADAM17 confirm 21
CC1(C)CC(=O)C=C(c2ccccc2F)C1=O	none (no result: V-ATPase pH)
C=CCC[C@H](Cc1ccc(F)cc1)C(=O)OC[C@@H](Cc1c[nH]c2ccccc12)NC(=O)[C@@H](CC=C)CC(=O)N(CCO)Cc1ccccc1	ADAM17 inh 15, ADAM10 inh 41 | ADAM10 confirm inactive | ADAM17 ctr inactive | ADAM10 counter 48 | ADAM17 confirm 23
CC(=O)Nc1sc2c(c1-c1cc3ccccc3o1)CCNC2	none (no result: V-ATPase pH, proKLK7 act)
C(=N\Nc1nncc2ccccc12)/c1cccnc1	none (no result: V-ATPase pH)
CCCN(CC1CC1)C(=O)CN1C(=O)C2CCCCN2C(=O)c2ccccc21 (stereo not given)	none (no result: V-ATPase pH)
O=C(CN1C(=O)NC2(CCCCCC2)C1=O)NCCc1ccc(F)cc1	none
CCCN1CCCCC(NC(=O)COCc2ccccc2)C1=O (stereo not given)	none (no result: V-ATPase pH)
O/N=C/c1cc(Br)ccc1OCc1cccc(F)c1	ADAM17 inh 11, ADAM10 inh 28 | ADAM10 confirm inactive | ADAM17 ctr inactive | ADAM10 counter inactive | ADAM17 confirm 9.5
O=C(Nc1cccc(Cl)c1)N1CCN2C(=O)c3ccccc3C12c1ccccc1 (stereo not given)	ADAM17 inh 11, ADAM10 inh 23 | ADAM10 confirm inactive | ADAM17 ctr inactive | ADAM10 counter 20 | ADAM17 confirm 12
COc1ccc(NC(=O)c2cc3c(=O)n4ccccc4nc3n2C)c(OC)c1	none
Fc1ccc(Cn2ccc3ccc(-c4ccc5ccn(Cc6ccc(F)cc6F)c5c4)cc32)c(F)c1	none (no result: V-ATPase pH)
Cc1cc(-n2c(C)cc(C(=O)CSc3nnnn3-c3ccccc3)c2C)no1	none
COC(=O)c1cc2c(c3c4cc(OC)ccc4n(S(C)(=O)=O)c13)C(=O)N(C)C2	none (no result: V-ATPase pH)
OC(c1ccccc1)(c1ccccc1)C1CCN(CCCOc2cccc(Cl)c2)CC1	none (no result: V-ATPase pH)
C[C@@H]1CN([C@H](C)CO)C(=O)c2cc(NC(=O)Nc3ccccc3)ccc2O[C@@H](C)CCCCO[C@H]1CN(C)S(C)(=O)=O	none (no result: V-ATPase pH)
CCC1CO/C(=C(\C(Cl)=C(Cl)Cl)[N+](=O)[O-])N1 (stereo not given)	ADAM17 inh 13, ADAM10 inh 33 | ADAM10 confirm inactive | ADAM17 ctr inactive | ADAM10 counter 30 | ADAM17 confirm 17
O=[N+]([O-])c1ccc(O)c(/C=N/Nc2ccccn2)c1	ADAM17 inh 30, ADAM10 inh 24 | ADAM10 confirm 29 | ADAM17 ctr 31 | ADAM10 counter 48 | ADAM17 confirm 54
Cc1ccc2nc(NC(=O)CN(C)S(=O)(=O)c3ccc(Br)s3)sc2c1	ADAM17 inh 10, ADAM10 inh 24 | ADAM10 confirm inactive | ADAM17 ctr inactive | ADAM10 counter 25 | ADAM17 confirm 15
O=C1CC(=O)N(CCc2ccccc2)C(=O)N1CCc1ccccc1	ADAM17 inh 13, ADAM10 inh 24 | ADAM10 confirm inactive | ADAM17 ctr inactive | ADAM10 counter 25 | ADAM17 confirm 9.9
